{"source": "PubChem BioAssay (NCATS)", "note": "Inconclusive results are not listed. Entries that show only a call come without a potency. The source made the active and inactive calls. Calls follow the shape of the full dose curve; tested in HEK293 reporter line. Potency is read from the fitted curve at half-maximal effect.", "data": [{"assay": "qHTS for Inhibitors of the Functional Ribonucleoprotein Complex (vRNP) of Lassa (LASV) Arenavirus: LASV Primary Screen - GLuc reporter signal (AID 1347082); also: nearly all actives have a fitted effect of over 60% in size", "conditions": "LASV minigenome vRNP, Gaussia luciferase reporter; series mostly up to 57.5 µM", "values": [{"smiles": "C[C@@H]1OC(O[C@H]2[C@H](Oc3cc(O)c4c(=O)c(O)c(-c5ccc(O)cc5)oc4c3)O[C@H](CO)[C@@H](O)[C@@H]2O)[C@H](O)[C@H](O)[C@H]1O", "note": "(stereo not given in full)", "Potency": "inactive"}, {"smiles": "COc1ccc([C@@H](OC)[C@@]2(Cc3ccc(O)cc3)N=C(N)N(C)C2=O)cc1", "Potency": "inactive"}, {"smiles": "O=C(/C=C/c1ccccc1)OCCc1ccccc1", "Potency": "inactive"}, {"smiles": "COc1cc(C2c3cc4c(c(O)c3CC3COC(=O)C32)OCO4)cc(OC)c1O", "note": "(stereo not given)", "Potency": "inactive"}, {"smiles": "O=C(O)/C=C/c1ccc2c(c1)OCO2", "Potency": "inactive"}, {"smiles": "CC(C)(C)[N+]([O-])=Cc1ccc(S(=O)(=O)O)cc1S(=O)(=O)O", "Potency": "inactive"}, {"smiles": "Cn1c(=O)c(-c2ccccc2)c(O)c2ccccc21", "Potency": "inactive"}, {"smiles": "COc1ccc(/C=C/C(=O)O)cc1", "Potency": "inactive"}, {"smiles": "CC(=O)N1CCN(c2ccc(OCc3nn(C)c(C)c3-c3cccc4c(CCCOc5cc(C)c(Cl)c(C)c5)c(C(=O)O)n(Cc5cccnc5)c34)cc2)CC1", "Potency": "inactive"}, {"smiles": "C=C(C)[C@@H]1CCC2=CCC[C@@H](C)[C@]2(C)C1", "Potency": "inactive"}, {"smiles": "N[C@@H](CCCCNC(=O)CCCC[C@@H]1SC[C@H]2NC(=O)N[C@H]12)C(=O)O", "Potency": "inactive"}, {"smiles": "CC1(C)CC(=O)CC(C)(C)N1", "Potency": "inactive"}, {"smiles": "C=CC(C)(CCC=C(C)C)OC(=O)CC", "note": "(stereo not given)", "Potency": "inactive"}, {"smiles": "COC(=O)C1(Cc2ccc(O)c(CC3OC3(C)C)c2)OC(=O)C(O)=C1c1ccc(O)cc1", "note": "(stereo not given)", "Potency": "inactive"}, {"smiles": "OC[C@H]1O[C@@H]2O[C@H]3[C@H](O)[C@@H](O)[C@@H](O[C@H]4[C@H](O)[C@@H](O)[C@@H](O[C@H]5[C@H](O)[C@@H](O)[C@@H](O[C@H]6[C@H](O)[C@@H](O)[C@@H](O[C@H]7[C@H](O)[C@@H](O)[C@@H](O[C@H]8[C@H](O)[C@@H](O)[C@@H](O[C@H]9[C@H](O)[C@@H](O)[C@@H](O[C@H]1[C@H](O)[C@H]2O)O[C@@H]9CO)O[C@@H]8CO)O[C@@H]7CO)O[C@@H]6CO)O[C@@H]5CO)O[C@@H]4CO)O[C@@H]3CO", "Potency": "inactive"}, {"smiles": "CCC(C)c1nccnc1OC", "note": "(stereo not given)", "Potency": "inactive"}, {"smiles": "CC(C)NC[C@@H](C(=O)N1CCN(c2ncnc3c2[C@H](C)C[C@H]3O)CC1)c1ccc(Cl)cc1", "Potency": "968 nM (active)"}, {"smiles": "CC(=O)O[C@]1(C(C)=O)CC[C@@H]2[C@@H]3C[C@H](C)C4=CC(=O)CC[C@]4(C)[C@H]3CC[C@@]21C", "Potency": "inactive"}, {"smiles": "COc1cc(C(=O)O[C@H]2C/C(C)=C/CC/C(C)=C/[C@@H](O)C2C(C)C)ccc1O", "note": "(stereo not given in full)", "Potency": "inactive"}, {"smiles": "CC(C)=CCOc1ccc2ccc(=O)oc2c1", "Potency": "inactive"}, {"smiles": "CC12CCC(=O)C=C1CCC1C2CCC2(C)C(C(=O)CO)CC(O)C12", "note": "(stereo not given)", "Potency": "inactive"}, {"smiles": "OC/C=C/c1ccccc1", "Potency": "inactive"}, {"smiles": "CC(=O)c1ccccc1O", "Potency": "inactive"}, {"smiles": "COc1c2ccoc2nc2c(OC)c(O[C@@H]3O[C@H](C)[C@@H](O)[C@@H](O)[C@H]3O)ccc12", "Potency": "inactive"}, {"smiles": "COc1ccc2ccc(=O)oc2c1CC(=O)C(C)C", "Potency": "inactive"}, {"smiles": "CC(C)(O)Cc1ccccc1", "Potency": "inactive"}, {"smiles": "CC[C@H]1O[C@]2(CC[C@@H]1C)C[C@@H]1C[C@@H](C/C=C(\\C)C[C@@H](C)/C=C/C=C3\\CO[C@@H]4[C@H](O)C(C)=C[C@@H](C(=O)O1)[C@]34O)O2", "Potency": "inactive"}, {"smiles": "CC/C=C\\CCOC(=O)CCCCC", "Potency": "inactive"}, {"smiles": "C[C@H]1O[C@H](O[C@H]2[C@H](O)[C@@H](O)[C@@H](O[C@H]3[C@H](O)[C@@H](O)C(O)O[C@H]3CO)O[C@H]2CO)[C@H](O)[C@@H](O)[C@H]1N[C@H]1C=C(CO)[C@@H](O)[C@H](O)[C@@H]1O", "note": "(stereo not given in full)", "Potency": "inactive"}, {"smiles": "CC(C)CN(C[C@H](O)[C@H](Cc1ccccc1)NC(=O)O[C@H]1CCOC1)S(=O)(=O)c1ccc(N)cc1", "Potency": "inactive"}, {"smiles": "NC(=O)c1ncn([C@@H]2O[C@H](CO)[C@@H](O)[C@@H]2O)c1N", "Potency": "inactive"}, {"smiles": "CC(Cc1c[nH]c2ccccc12)C(=O)O", "note": "(stereo not given)", "Potency": "inactive"}, {"smiles": "CC(C)=CCC/C(C)=C/C(=O)O", "Potency": "inactive"}, {"smiles": "CCCc1ccc(OC)cc1", "Potency": "inactive"}, {"smiles": "CCCCCCC(CO)CCCC", "note": "(stereo not given)", "Potency": "inactive"}, {"smiles": "CCCCCCCCCCCCC(=O)CCCCC(=O)O", "Potency": "inactive"}, {"smiles": "COc1ccc(CO)cc1", "Potency": "inactive"}, {"smiles": "C=C1CC23C[C@H]4[C@@H]5[C@@]6(C)C[C@H](OC(=O)c7ccccc7)[C@@H](OC(C)=O)[C@]57[C@@H]2[C@@H](OC(C)=O)[C@H]1[C@@H](O)[C@H]3[C@H]7N4C6", "Potency": "inactive"}, {"smiles": "O=C(O)C=C(Br)Br", "Potency": "inactive"}, {"smiles": "O=C1CCCCCCCCCCCCCCO1", "Potency": "inactive"}]}, {"assay": "qHTS for Inhibitors of the Functional Ribonucleoprotein Complex (vRNP) of Lassa (LASV) Arenavirus: Viability assay - alamar blue signal for LASV Primary Screen (AID 1347083); also: nearly all actives have a fitted effect of over 80% in size", "conditions": "cell viability, alamar blue fluorescence (LASV minigenome counter-screen); series mostly up to 57.5 µM", "values": [{"smiles": "C[C@@H]1OC(O[C@H]2[C@H](Oc3cc(O)c4c(=O)c(O)c(-c5ccc(O)cc5)oc4c3)O[C@H](CO)[C@@H](O)[C@@H]2O)[C@H](O)[C@H](O)[C@H]1O", "note": "(stereo not given in full)", "Potency": "inactive"}, {"smiles": "COc1ccc([C@@H](OC)[C@@]2(Cc3ccc(O)cc3)N=C(N)N(C)C2=O)cc1", "Potency": "inactive"}, {"smiles": "O=C(/C=C/c1ccccc1)OCCc1ccccc1", "Potency": "inactive"}, {"smiles": "COc1cc(C2c3cc4c(c(O)c3CC3COC(=O)C32)OCO4)cc(OC)c1O", "note": "(stereo not given)", "Potency": "inactive"}, {"smiles": "O=C(O)/C=C/c1ccc2c(c1)OCO2", "Potency": "inactive"}, {"smiles": "CC(C)(C)[N+]([O-])=Cc1ccc(S(=O)(=O)O)cc1S(=O)(=O)O", "Potency": "inactive"}, {"smiles": "Cn1c(=O)c(-c2ccccc2)c(O)c2ccccc21", "Potency": "inactive"}, {"smiles": "COc1ccc(/C=C/C(=O)O)cc1", "Potency": "inactive"}, {"smiles": "CC(=O)N1CCN(c2ccc(OCc3nn(C)c(C)c3-c3cccc4c(CCCOc5cc(C)c(Cl)c(C)c5)c(C(=O)O)n(Cc5cccnc5)c34)cc2)CC1", "Potency": "inactive"}, {"smiles": "C=C(C)[C@@H]1CCC2=CCC[C@@H](C)[C@]2(C)C1", "Potency": "inactive"}, {"smiles": "N[C@@H](CCCCNC(=O)CCCC[C@@H]1SC[C@H]2NC(=O)N[C@H]12)C(=O)O", "Potency": "inactive"}, {"smiles": "CC1(C)CC(=O)CC(C)(C)N1", "Potency": "inactive"}, {"smiles": "C=CC(C)(CCC=C(C)C)OC(=O)CC", "note": "(stereo not given)", "Potency": "inactive"}, {"smiles": "COC(=O)C1(Cc2ccc(O)c(CC3OC3(C)C)c2)OC(=O)C(O)=C1c1ccc(O)cc1", "note": "(stereo not given)", "Potency": "inactive"}, {"smiles": "OC[C@H]1O[C@@H]2O[C@H]3[C@H](O)[C@@H](O)[C@@H](O[C@H]4[C@H](O)[C@@H](O)[C@@H](O[C@H]5[C@H](O)[C@@H](O)[C@@H](O[C@H]6[C@H](O)[C@@H](O)[C@@H](O[C@H]7[C@H](O)[C@@H](O)[C@@H](O[C@H]8[C@H](O)[C@@H](O)[C@@H](O[C@H]9[C@H](O)[C@@H](O)[C@@H](O[C@H]1[C@H](O)[C@H]2O)O[C@@H]9CO)O[C@@H]8CO)O[C@@H]7CO)O[C@@H]6CO)O[C@@H]5CO)O[C@@H]4CO)O[C@@H]3CO", "Potency": "inactive"}, {"smiles": "CCC(C)c1nccnc1OC", "note": "(stereo not given)", "Potency": "inactive"}, {"smiles": "CC(C)NC[C@@H](C(=O)N1CCN(c2ncnc3c2[C@H](C)C[C@H]3O)CC1)c1ccc(Cl)cc1", "Potency": "243 nM (active)"}, {"smiles": "CC(=O)O[C@]1(C(C)=O)CC[C@@H]2[C@@H]3C[C@H](C)C4=CC(=O)CC[C@]4(C)[C@H]3CC[C@@]21C", "Potency": "inactive"}, {"smiles": "COc1cc(C(=O)O[C@H]2C/C(C)=C/CC/C(C)=C/[C@@H](O)C2C(C)C)ccc1O", "note": "(stereo not given in full)", "Potency": "inactive"}, {"smiles": "CC(C)=CCOc1ccc2ccc(=O)oc2c1", "Potency": "inactive"}, {"smiles": "CC12CCC(=O)C=C1CCC1C2CCC2(C)C(C(=O)CO)CC(O)C12", "note": "(stereo not given)", "Potency": "inactive"}, {"smiles": "OC/C=C/c1ccccc1", "Potency": "inactive"}, {"smiles": "CC(=O)c1ccccc1O", "Potency": "inactive"}, {"smiles": "COc1c2ccoc2nc2c(OC)c(O[C@@H]3O[C@H](C)[C@@H](O)[C@@H](O)[C@H]3O)ccc12", "Potency": "inactive"}, {"smiles": "COc1ccc2ccc(=O)oc2c1CC(=O)C(C)C", "Potency": "inactive"}, {"smiles": "CC(C)(O)Cc1ccccc1", "Potency": "inactive"}, {"smiles": "CC[C@H]1O[C@]2(CC[C@@H]1C)C[C@@H]1C[C@@H](C/C=C(\\C)C[C@@H](C)/C=C/C=C3\\CO[C@@H]4[C@H](O)C(C)=C[C@@H](C(=O)O1)[C@]34O)O2", "Potency": "inactive"}, {"smiles": "CC/C=C\\CCOC(=O)CCCCC", "Potency": "inactive"}, {"smiles": "C[C@H]1O[C@H](O[C@H]2[C@H](O)[C@@H](O)[C@@H](O[C@H]3[C@H](O)[C@@H](O)C(O)O[C@H]3CO)O[C@H]2CO)[C@H](O)[C@@H](O)[C@H]1N[C@H]1C=C(CO)[C@@H](O)[C@H](O)[C@@H]1O", "note": "(stereo not given in full)", "Potency": "inactive"}, {"smiles": "CC(C)CN(C[C@H](O)[C@H](Cc1ccccc1)NC(=O)O[C@H]1CCOC1)S(=O)(=O)c1ccc(N)cc1", "Potency": "inactive"}, {"smiles": "NC(=O)c1ncn([C@@H]2O[C@H](CO)[C@@H](O)[C@@H]2O)c1N", "Potency": "inactive"}, {"smiles": "CC(Cc1c[nH]c2ccccc12)C(=O)O", "note": "(stereo not given)", "Potency": "inactive"}, {"smiles": "CC(C)=CCC/C(C)=C/C(=O)O", "Potency": "inactive"}, {"smiles": "CCCc1ccc(OC)cc1", "Potency": "inactive"}, {"smiles": "CCCCCCC(CO)CCCC", "note": "(stereo not given)", "Potency": "inactive"}, {"smiles": "CCCCCCCCCCCCC(=O)CCCCC(=O)O", "Potency": "inactive"}, {"smiles": "COc1ccc(CO)cc1", "Potency": "inactive"}, {"smiles": "C=C1CC23C[C@H]4[C@@H]5[C@@]6(C)C[C@H](OC(=O)c7ccccc7)[C@@H](OC(C)=O)[C@]57[C@@H]2[C@@H](OC(C)=O)[C@H]1[C@@H](O)[C@H]3[C@H]7N4C6", "Potency": "inactive"}, {"smiles": "O=C(O)C=C(Br)Br", "Potency": "inactive"}, {"smiles": "O=C1CCCCCCCCCCCCCCO1", "Potency": "inactive"}]}]}
